# Reference: PubChem BioAssay
# Calls of active or inactive are those of the source.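 How the source made its calls: active means RAM network inhibition above 8.4% in each of two replicates, 3 SD over the compound average; inconclusive means above 8.4% inhibition in only one replicate; inactive means 8.4% inhibition or less in each replicate.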
# Test: RAM signaling pathway blockade in yeast – S. cerevisiae, Pdr1DBD-CYC8 efflux-inhibited sensitized strain, primary screen (AID 1298);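 further: 0% = DMSO untreated cells without growth and 100% = 10 µM 1-NA-PP1 full growth; higher means more yeast growth rescued from 5-FOA killing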
# Conditions: S. cerevisiae cbk1-as DSE1-URA3 strain, 5-FOA growth OD615, 2 d; at 50 µM; active compounds read high
row,Structure (SMILES),RAM network inhibition
1,Cn1c(C(=O)N2CCC(C(N)=O)CC2)cc2c(=O)n(C)c3ccccc3c21,2.21% (inactive)
2,COc1ccccc1N1CCN(C(=O)c2sc3nc(-c4ccc(F)cc4)cn3c2C)CC1,1.42% (inactive)
3,CC(C)CNS(=O)(=O)c1ccc(S(=O)(=O)N2CCN(CCC#N)CC2)cc1,-0.19% (inactive)
4,CCCN1Cc2cccc(C(=O)Nc3ccc4c(c3)OCCO4)c2C1=O,2.75% (inactive)
5,CCOC(=O)CN1CC23C=CC(O2)C(C(=O)NC2CCCCCC2)C3C1=O (stereo unspecified),0.37% (inactive)
6,Cc1nnc(NC(=O)CSc2nnc(Cc3cccn3C)n2C)s1,1.93% (inactive)
